ULK1 inh – ULK1 kinase inhibitors, primary screen, biochemical, AlphaScreen; hit rate 1.9% among 30,000; Serine/threonine-protein kinase ULK1 (Homo sapiens), O75385; inhibition, % at 5.96 µM; AID 1259251, 2017; AlphaScreen Atg13 phosphorylation by ULK1, luminescence; in the data active = inhibition above about 43%;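 note: 0% = median of compound wells and 100% = no enzyme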
ASK1 inh – ASK1 kinase inhibitors, primary screen, biochemical, AlphaScreen; AlphaScreen MKK6 phosphorylation by ASK1, luminescence; inhibition, % at 7.44 µM; hit rate 0.99% among 22,000; in the data active = inhibition above about 35%;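 note: 0% = median of compound wells and 100% = no enzyme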
Active calls of the source: *; / = no result given. Hits are enriched below; roughly 2.5% of the tested compounds scored in any of these assays.

SMILES | ULK1 inh | ASK1 inh
CCN(CC)C(=O)N[C@H]1C=C2c3cccc4[nH]cc(c34)C[C@H]2N(C)C1 | 61.9* | /
CC1(C)COC(=O)C1O (stereo not given) | -0.5 | /
Nc1ccc([N+](=O)[O-])cc1C(=O)c1ccccc1Cl | -12.2 | /
CC(C)OP(=O)(NC(=S)c1ccccc1)OC(C)C | 1.1 | /
CC(CO)NC(=O)C1C=C2c3cccc4[nH]cc(c34)C[C@H]2N(C)C1 (stereo not given in full) | 22.1 | /
CC(CC(C(N)=O)(c1ccccc1)c1ccccc1)N(C)C (stereo not given) | 2.2 | /
CN(C)[C@@H]1C(=O)C(C(N)=O)=C(O)[C@@]2(O)C(=O)C3=C(O)c4c(O)cccc4[C@@](C)(O)[C@H]3C[C@@H]12 | 24.4 | /
CCC(=O)OC(Cc1ccccc1)(c1ccccc1)[C@H](C)CN(C)C (stereo not given in full) | 94.6* | /
COc1cccc(CN(CCN(C)C)C(=O)Cc2ccc(-c3cn[nH]c3)cc2)c1 | -8.5 | -17.9
O=C1CCCN1C(=O)c1ccccc1[N+](=O)[O-] | 8.2 | /
CN(C)[C@@H]1C(=O)C(C(N)=O)=C(O)[C@@]2(O)C(=O)C3=C(O)c4c(O)ccc(Cl)c4[C@@](C)(O)C3C[C@@H]12 (stereo not given in full) | 49.2* | /
CCCCn1c(=O)c(C(=O)NCCCO)c(O)c2ccccc21 | 1.3 | /
C[C@H](N)[C@H](O)c1ccc(O)c(O)c1 | 71.5* | /
CN(C)C1C(=O)C(C(N)=O)=C(O)C2(O)C(=O)C3=C(O)c4c(O)cccc4C(C)(O)C3CC12 (stereo not given) | 71.6* | /
C[C@H](N)[C@H](O)c1ccccc1 | -10.4 | /
